In ChEMBL document CHEMBL3988442, “University of Dundee, Small-Polar-MMV Screening Library” (2021):

What follows are compounds tested against T1, Aspartate--tRNA(Asp/Asn) ligase (Mycobacterium tuberculosis (strain ATCC 25618 / H37Rv)) (UniProt P9WFW3) (assay: Assay for Asp RNA synthetase-1 from Mycobacterium tuberculosis). Settings: 30 µM.
T1 sequence (whole entry): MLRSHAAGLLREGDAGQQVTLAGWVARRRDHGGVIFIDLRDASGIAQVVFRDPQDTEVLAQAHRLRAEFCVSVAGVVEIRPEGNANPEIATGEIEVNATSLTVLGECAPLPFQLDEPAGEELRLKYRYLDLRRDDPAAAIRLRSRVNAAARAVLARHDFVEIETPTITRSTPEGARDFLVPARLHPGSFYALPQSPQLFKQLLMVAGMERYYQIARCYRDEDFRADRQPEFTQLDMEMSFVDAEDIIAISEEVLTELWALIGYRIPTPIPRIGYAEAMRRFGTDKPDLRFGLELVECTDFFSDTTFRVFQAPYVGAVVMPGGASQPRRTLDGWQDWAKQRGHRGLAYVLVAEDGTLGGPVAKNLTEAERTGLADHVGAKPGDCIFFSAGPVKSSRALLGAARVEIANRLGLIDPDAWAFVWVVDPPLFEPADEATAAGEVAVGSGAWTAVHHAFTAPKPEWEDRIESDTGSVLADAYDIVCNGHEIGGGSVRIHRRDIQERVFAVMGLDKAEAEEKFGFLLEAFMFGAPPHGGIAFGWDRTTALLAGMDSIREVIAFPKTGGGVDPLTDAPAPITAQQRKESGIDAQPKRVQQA
Type: functional
Parameters: scale not given: direction of the effect not stated beside the values

Structure (SMILES)	Percent Effect
CCc1nnc2n1CC(CNCc1ccncc1)CC2 (stereo not given)	-3.51%
CC(C)N(C)Cc1nnc2n1CCN(Cc1ccncc1)CC2	3.87%
O=C(c1cc(C2CC2)[nH]n1)N1CCN(Cc2ccsc2)CC1	-6.85%
O=C(Nc1nccs1)N(CCO)Cc1ccsc1	-2.48%
Cc1occc1C(=O)N1CCC2(CC1)C(c1cnn(C)c1)CC(=O)N2C (stereo not given)	2.49%
CC(CCN1CCn2nc(CNC(=O)N(C)C)cc2C1)c1ccccc1 (stereo not given)	-3.2%
CCc1nc(CN(C)C2CCN(Cc3ccc(C#N)cc3F)C2)no1 (stereo not given)	-1.38%
O=C(NCc1csc(Br)c1)c1ccncc1	-0.335%
COc1ccc(CN(C)C(=O)NCc2c(C)cc(C)[nH]c2=O)cc1	0.281%
Cc1cc(N(C)C)nc(C2(C)CCCN2C(=O)c2cnccn2)n1 (stereo not given)	1.19%
CCc1nccn1C1CCCN(C(=O)c2cnc3ccccc3n2)C1 (stereo not given)	1.02%
COc1cccc(N2CCN(C(=O)[C@H](O)C3CCCCC3)CC2=O)c1	-3.25%
COc1ncccc1CNC(=O)c1cccc(C)n1	-1.63%
O=c1cc(CN2CCCC2)nc2n1CCCN(Cc1ccsc1)C2	-4.85%
Cn1cnc(S(=O)(=O)N2CCCC2)c1Cl	-1.03%
O=C(CCC1CC1)N1C[C@@H](CN2CCCC2)[C@@H](CO)C1	0.505%
O=C(Cc1csc(-c2ccco2)n1)N1CCN(c2cnccn2)CC1	-2.43%
CC(NC(=O)Cn1cccn1)c1ccc2c(c1)OCCCO2 (stereo not given)	-2.88%
Cc1ccc(C(=O)N2CCn3cc(CN4CCCCC4)nc3C2)o1	8.53%
c1ccc(-c2cnc(CNCC3CCCN3c3cccnn3)o2)cc1 (stereo not given)	1.15%

Structure (SMILES)	Percent Effect
O=C(Nc1ccccc1F)N1CCN(Cc2noc(C3CC3)n2)CC1	1.99%
COCc1cc(NCc2cc(F)ccc2F)n2nccc2n1	7.1%
CCn1nccc1CNC(=O)C1CCCC1	11.4%
COc1c(CNC2CCOc3ccccc32)c(C(C)C)nn1C (stereo not given)	0.728%
Cc1ccc(CN(C)C(=O)CN2CC(n3cccn3)C2)o1	1.26%
CCC(O)CN1CCN(C(=O)c2ccnc(N(C)C)c2)CC1 (stereo not given)	-4.29%
Cc1nc([C@@H]2C[C@@H]3CCN(C(=O)c4occc4C)C[C@H]3O2)no1	10.9%
Cc1cc(C)cc(NC(=O)CN2CCCC(n3cncn3)C2)c1 (stereo not given)	-0.903%
CCN(CC)S(=O)(=O)N1CCCC(c2cccc(C(=O)O)c2)C1 (stereo not given)	-1.97%
C[C@@H]1CN(C(=O)NC2CC2)C[C@]12CCN(c1ccsc1)C2=O	2.34%
CCn1cc(CN2CCCN(C(=O)CCCn3cncn3)CC2)cn1	-4.34%
Cc1nc(CNCc2c(C)nn(C)c2N2CCOCC2)cs1	-5.61%
CN(C)C(=O)COC[C@]12COC[C@H]1CN(CC1CCC1)C2	-8.17%
CC(C)NC(=O)[C@@H](NC(=O)N1CCN(c2ccc(Cl)cc2)CC1)C(C)C	-2.11%
O=C(c1ccc[nH]1)N1CCCC(c2cc(C(F)(F)F)[nH]n2)C1 (stereo not given)	3.68%
CN(Cc1ccccn1)C1CC2(CCN(Cc3cccnc3)CC2)C1	-2.75%
CC1(C)OCC(CNC(=O)c2cnn(-c3cc(Cl)ccc3Cl)c2N)O1 (stereo not given)	-2.66%
CC(C)OCCOCc1cccc(NC(=O)NCc2ccccn2)c1	8.32%
CNC(=O)c1cccc(NC(=O)CN2CCN(S(C)(=O)=O)CC2)c1	-5.52%
c1cncc(COCC2CN(Cc3ccco3)Cc3ccnn3C2)c1 (stereo not given)	1.51%

What follows are compounds tested against Shiga toxin 2 (Escherichia coli O157:H7) (UniProt P09385+P09386) (assay: E. coli 0.157:H7 Shiga Toxin SOP - stx2 screening assay). Settings: 30 µM.
Type: functional
Parameters: scale not given: direction of the effect not stated beside the values

Structure (SMILES)	Percent Effect
CCc1nnc2n1CC(CNCc1ccncc1)CC2 (stereo not given)	-13.5%
CC(C)N(C)Cc1nnc2n1CCN(Cc1ccncc1)CC2	1.49%
O=C(c1cc(C2CC2)[nH]n1)N1CCN(Cc2ccsc2)CC1	-27.3%
O=C(Nc1nccs1)N(CCO)Cc1ccsc1	-3.95%
Cc1occc1C(=O)N1CCC2(CC1)C(c1cnn(C)c1)CC(=O)N2C (stereo not given)	-8.78%
CC(CCN1CCn2nc(CNC(=O)N(C)C)cc2C1)c1ccccc1 (stereo not given)	-1.92%
CCc1nc(CN(C)C2CCN(Cc3ccc(C#N)cc3F)C2)no1 (stereo not given)	20.3%
O=C(NCc1csc(Br)c1)c1ccncc1	-44.3%
COc1ccc(CN(C)C(=O)NCc2c(C)cc(C)[nH]c2=O)cc1	31.7%
Cc1cc(N(C)C)nc(C2(C)CCCN2C(=O)c2cnccn2)n1 (stereo not given)	-0.274%
CCc1nccn1C1CCCN(C(=O)c2cnc3ccccc3n2)C1 (stereo not given)	11.4%
COc1cccc(N2CCN(C(=O)[C@H](O)C3CCCCC3)CC2=O)c1	-7.11%
COc1ncccc1CNC(=O)c1cccc(C)n1	-24.7%
O=c1cc(CN2CCCC2)nc2n1CCCN(Cc1ccsc1)C2	-22.4%
Cn1cnc(S(=O)(=O)N2CCCC2)c1Cl	-7.1%
O=C(CCC1CC1)N1C[C@@H](CN2CCCC2)[C@@H](CO)C1	-35.6%
O=C(Cc1csc(-c2ccco2)n1)N1CCN(c2cnccn2)CC1	-70.6%
CC(NC(=O)Cn1cccn1)c1ccc2c(c1)OCCCO2 (stereo not given)	-69%
Cc1ccc(C(=O)N2CCn3cc(CN4CCCCC4)nc3C2)o1	-27.2%
c1ccc(-c2cnc(CNCC3CCCN3c3cccnn3)o2)cc1 (stereo not given)	11.4%

Structure (SMILES)	Percent Effect
O=C(Nc1ccccc1F)N1CCN(Cc2noc(C3CC3)n2)CC1	-11.6%
COCc1cc(NCc2cc(F)ccc2F)n2nccc2n1	-13.4%
CCn1nccc1CNC(=O)C1CCCC1	-65.5%
COc1c(CNC2CCOc3ccccc32)c(C(C)C)nn1C (stereo not given)	2.37%
Cc1ccc(CN(C)C(=O)CN2CC(n3cccn3)C2)o1	-26.8%
CCC(O)CN1CCN(C(=O)c2ccnc(N(C)C)c2)CC1 (stereo not given)	-17.1%
Cc1nc([C@@H]2C[C@@H]3CCN(C(=O)c4occc4C)C[C@H]3O2)no1	-14.5%
Cc1cc(C)cc(NC(=O)CN2CCCC(n3cncn3)C2)c1 (stereo not given)	12.2%
CCN(CC)S(=O)(=O)N1CCCC(c2cccc(C(=O)O)c2)C1 (stereo not given)	9.71%
C[C@@H]1CN(C(=O)NC2CC2)C[C@]12CCN(c1ccsc1)C2=O	-3.08%
CCn1cc(CN2CCCN(C(=O)CCCn3cncn3)CC2)cn1	-21.5%
Cc1nc(CNCc2c(C)nn(C)c2N2CCOCC2)cs1	23.3%
CN(C)C(=O)COC[C@]12COC[C@H]1CN(CC1CCC1)C2	-9.5%
CC(C)NC(=O)[C@@H](NC(=O)N1CCN(c2ccc(Cl)cc2)CC1)C(C)C	-49%
O=C(c1ccc[nH]1)N1CCCC(c2cc(C(F)(F)F)[nH]n2)C1 (stereo not given)	36.4%
CN(Cc1ccccn1)C1CC2(CCN(Cc3cccnc3)CC2)C1	-14.8%
CC1(C)OCC(CNC(=O)c2cnn(-c3cc(Cl)ccc3Cl)c2N)O1 (stereo not given)	17.5%
CC(C)OCCOCc1cccc(NC(=O)NCc2ccccn2)c1	-20.3%
CNC(=O)c1cccc(NC(=O)CN2CCN(S(C)(=O)=O)CC2)c1	1.24%
c1cncc(COCC2CN(Cc3ccco3)Cc3ccnn3C2)c1 (stereo not given)	-12.8%
